# The supplement of paper PMC6555819
# Assays:
# Assay in all cases: PBM binding z-score (relative to random genomic background probes); higher = stronger binding; sequences stand for … in GC…GCGATTGACAGCGTAGAATGAAGG
# [1] = tested on: FXR:RXRa (NR concentration 270 nM, RXRa partner concentration 90 nM)
# Procedure, shortened: (§1)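 Random background probes are the reference for binding z-scores. These scores derive from regression-normalized fluorescence on custom Agilent 4×180K protein-binding microarrays incubated 1 h with ligand-free nuclear receptor dimers. Binding was detected with antibodies against each partner (one per run).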
# [2] = tested on: LXRa:RXRa (NR concentration 270 nM, RXRa partner concentration 90 nM)
# Procedure, shortened: as §1
# [3] = tested on: LXRa homodimer (NR concentration 270 nM)
# Procedure, shortened: as §1
# [4] = tested on: LXRb:RXRa (NR concentration 270 nM, RXRa partner concentration 90 nM)
# Procedure, shortened: as §1
# [5] = tested on: LXRb homodimer (NR concentration 270 nM)
# Procedure, shortened: as §1
# [6] = tested on: PPARa:RXRa (NR concentration 270 nM, RXRa partner concentration 90 nM)
# Procedure, shortened: as §1
# [7] = tested on: PPARg:RXRa (NR concentration 180 nM, RXRa partner concentration 90 nM)
# Procedure, shortened: as §1
# [8] = tested on: PPARg:RXRa 270nM:90nM, anti-RXR (NR concentration 270 nM, RXRa partner concentration 90 nM)
# Procedure, shortened: as §1
# [9] = tested on: PPARg:RXRa 30nM:10nM, anti-RXR (NR concentration 30 nM, RXRa partner concentration 10 nM)
# Procedure, shortened: as §1
# [10] = tested on: PPARg:RXRa 90nM:30nM, anti-RXR (NR concentration 90 nM, RXRa partner concentration 30 nM)
# Procedure, shortened: as §1
# [11] = tested on: PPARg:RXRa DBDmut IVT, anti-RXR (DBD mutation: RXRa K156A/R161A, NR concentration 270 nM, RXRa partner concentration 90 nM)
# Procedure, shortened: as §1
# [12] = tested on: PPARg:RXRa IVT, anti-PPARg (NR concentration 270 nM, RXRa partner concentration 90 nM)
# Procedure, shortened: as §1
# [13] = tested on: PPARg DBDmut:RXRa IVT, anti-PPARg (DBD mutation: PPARg1 K132A/R137A, NR concentration 270 nM, RXRa partner concentration 90 nM)
# Procedure, shortened: as §1
# [14] = tested on: PPARg DBDmut IVT, anti-PPARg (DBD mutation: PPARg1 K132A/R137A, NR concentration 270 nM)
# Procedure, shortened: as §1
# [15] = tested on: PPARg homodimer (NR concentration 180 nM)
# Procedure, shortened: as §1
# [16] = tested on: PXR:RXRa (NR concentration 270 nM, RXRa partner concentration 90 nM)
# Procedure, shortened: as §1
# [17] = tested on: PXR homodimer (NR concentration 270 nM)
# Procedure, shortened: as §1
# [18] = tested on: RARa:RXR (NR concentration 270 nM, RXRa partner concentration 90 nM)
# Procedure, shortened: as §1
# [19] = tested on: RARa homodimer (NR concentration 270 nM)
# Procedure, shortened: as §1
Sequence,PBM binding z-score [1],PBM binding z-score [2],PBM binding z-score [3],PBM binding z-score [4],PBM binding z-score [5],PBM binding z-score [6],PBM binding z-score [7],PBM binding z-score [8],PBM binding z-score [9],PBM binding z-score [10],PBM binding z-score [11],PBM binding z-score [12],PBM binding z-score [13],PBM binding z-score [14],PBM binding z-score [15],PBM binding z-score [16],PBM binding z-score [17],PBM binding z-score [18],PBM binding z-score [19]
ATATGAAGGTTATCGGGTCATTCAGTTTGCGCAT,4.04,3.38,1.74,3.02,0.891,4.1,4.21,4.21,1.52,3.11,3.47,4.42,1.16,1.48,2.47,3.93,8.15,4.44,0.435
CAAGCTAGGTCAAGAGGTCAAAGTCCGCTTCCCG,7.28,6.35,6.45,5.81,1.58,6.2,6.82,6.77,4.04,6.31,4.26,5.5,0.198,-0.534,7.12,6.25,3.16,7.58,3.04
CGTCTAAGGTCAGCAGGTCAGTGAAAGCGACGTG,6.71,4.48,0.785,3.61,0.0498,5.3,4.86,5.46,1.6,4.03,3.72,3.7,0.756,0.144,5.12,4.16,0.612,5.94,2.05
CGAACTAGCTCAAGGACAGTGAATCTCCGCACGC,0.148,-0.503,0.172,-0.398,-0.571,-0.568,0.277,-0.53,-0.374,-0.661,0.26,-0.559,-0.68,-0.183,-0.00792,-0.255,-0.354,-0.192,-0.143
CCGACTGGGCCATTCAGAGGTCATTGATCATATG,2.92,4.38,6.59,3.54,-0.323,3.44,1.4,2.29,0.268,1.42,3.29,2.53,-0.872,-0.8,3.14,4.88,2.75,4.62,-0.131
CGAACTAGGTCAGAACAGTACAGTGAAGGATGAT,1.08,0.839,0.06,0.623,-0.447,2.86,5.05,4.39,1.99,3.68,7.19,7.31,2.36,3.58,1.14,0.921,0.234,0.873,0.291
CCTACTGGGCGAAGGTCATTGATCAGTCAAAGCA,2.76,2.99,0.677,2.83,-0.515,3.86,3.62,4.54,2.12,4.26,0.342,2.33,-1.21,-0.935,2.36,3.04,0.36,3.75,-0.327
CGAACTAGGTCAGAACAGGACAGTTAAGGATGAT,1.32,0.929,-0.00999,0.73,-0.36,3.07,5.13,4.49,2.04,3.46,7,7.32,3.55,1.83,1.49,1.15,0.458,1.41,0.874
CAAACTAGGTCACGAAAGGTCAACGTCGAATGAC,7.41,7.98,7.42,7.06,2.11,6.81,10.6,8.8,7.57,9.28,8.6,9.17,3.99,4.43,6.55,7.35,2.65,7.97,4.53
AATACAGGATCACTAGGCCAGAGTAGGTACGAAT,-0.102,-0.204,-0.28,-0.407,-0.237,0.128,1.19,0.718,0.264,0.869,0.409,1.29,1.21,0.197,0.314,-0.236,0.366,-0.456,0.395
CTCGAAAGGTCGGTTGAGGTGAGTAAACGGATAA,2.7,1.73,-0.0936,1.39,-0.228,2.84,0.202,1.25,0.048,0.00835,-0.271,0.901,0.0903,-0.255,0.98,3,0.167,2.19,0.141
TTTCCAAGGTGAAAGGTCGTTGATGCACGCCTTG,3.56,3.59,0.323,2.79,0.0398,5.37,7.96,7.33,6.06,7.82,2.51,4.72,0.923,0.85,1.64,4.23,0.161,5.56,-0.0268
CCTCGGAGGACAGAAGGTCAGATCTGTCCGCTTT,1.34,1.57,0.283,1.25,-0.347,1.62,0.155,0.812,-0.772,0.0725,0.207,-0.0702,-0.934,-1.55,1.35,1.65,-0.42,1.98,0.321
ATCTCTAGGTAAAGTTCATTGAAAGATCGATAGA,2.67,3.78,4.69,2.63,1.81,3.5,4.69,5.51,3.5,5.54,2.31,2.83,2.23,2,2.58,4.46,5.32,2.76,2.29
CGTCCAAGGTCAACAGGTCAGTGAAAGCGACGTG,7.08,5.58,1.56,4.45,0.945,5.84,5.65,6.07,2.82,4.88,3.88,4.5,0.0184,0.0079,5.41,4.98,1.28,5.92,1.34
